Holding throughout (assay): PBM binding z-score (relative to random genomic background probes); higher = stronger binding; sequences stand for … in GC…GCGATTGACAGCGTAGAATGAAGG
In assay [1] the test system is RARb homodimer (NR concentration 270 nM). The procedure, abridged: (§1)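 Random background probes are the reference for binding z-scores. These scores derive from regression-normalized fluorescence on custom Agilent 4×180K protein-binding microarrays incubated 1 h with ligand-free nuclear receptor dimers. Binding was detected with antibodies against each partner (one per run).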

Assay [2] concerns RARg:RXRa (NR concentration 270 nM, RXRa partner concentration 90 nM). The procedure, abridged:
as §1

The subject of assay [3] is RARg homodimer (NR concentration 270 nM). The procedure, abridged:
as §1

In assay [4] the test system is RXRa DBDmut IVT, anti-RXR (DBD mutation: RXRa K156A/R161A, NR concentration 90 nM). The procedure, abridged:
as §1

Assay [5] concerns RXRa homodimer (NR concentration 180 nM). The procedure, abridged:
as §1

The test system of assay [6] is THRa:RXRa (NR concentration 90 nM, RXRa partner concentration 90 nM). The gist of the method: as §1
The test system of assay [7] is THRa homodimer (NR concentration 90 nM). The procedure, abridged: as §1
For assay [8], the system named is VDR homodimer (NR concentration 270 nM). The gist of the method:
as §1

In the case of CGTTCAAGGTCAATGCTAGGTCAGTGAAAGCATT, the PBM binding z-score in assay [1] turned out to be 4.78; in assay [2], 7.74; in assay [3] it was 7.18; in assay [4] it was 4.09; in assay [5], 5.88; in assay [6], 4.72. The PBM binding z-score in assay [7] came to 3.33; in assay [8], 3.44.
In the case of ACTAGCAGGCCAAGTTTGGGTCCCTCAAACAAAG, the PBM binding z-score in assay [1] is -0.155; in assay [2] it was -0.211; in assay [3], -0.235; in assay [4] it was -0.528; in assay [5], -0.565; in assay [6], 0.0407. In addition, the PBM binding z-score in assay [7] is -0.344; in assay [8], -0.397.
For the sequence CGTCCAAGGTCAGAGAAGTCAGTGAATGCCGAGT, the PBM binding z-score was 3.51 in assay [1]; 4.3 in assay [2]; 5.16 in assay [3]; 2.35 in assay [4]; 3.37 in assay [5]; 3.32 in assay [6]. Also, the PBM binding z-score came out at 1.53 in assay [7] and 1.64 in assay [8].
On to AGAATGAGGTTATTAAGATCGGGGAATTGCGGTC, for which the PBM binding z-score in assay [1] turned out to be 0.767; in assay [2], 0.927; in assay [3] it was 0.627; in assay [4], 2.18; in assay [5] it was 1.38; in assay [6], 2.2. Besides, the PBM binding z-score amounted to 0.74 in assay [7] and 1.27 in assay [8].
Consider TCATATAGGTAAAGATGAAAGTCGAACGATATGA, for which the PBM binding z-score in assay [1] is -0.846; in assay [2], 0.547; in assay [3] it was 0.586; in assay [4], 0.337; in assay [5] it was 0.56; in assay [6], -0.225. In addition, the PBM binding z-score in assay [7] is -1.11; in assay [8], -0.391.
Regarding ATATGTAGGTTATCGGGTCCTTCAGTTTGCGCAT, the PBM binding z-score in assay [1] was determined as 0.87; in assay [2], 0.677; in assay [3], 0.506; in assay [4], 0.751; in assay [5], 0.855; in assay [6], 0.708. Also, the results for the PBM binding z-score in assay [7] and in assay [8] were 0.719 and 1.51, respectively.
Turning to GTACCAATGTGAATAGGTCGTTGATGAGTAGGCG, the PBM binding z-score in assay [1] was 0.0633; in assay [2] it was 0.177; in assay [3], 0.344; in assay [4], -0.108; in assay [5] it was 0.356; in assay [6], -0.0211. Also, the values for the PBM binding z-score in assay [7] and in assay [8] were -0.677 and 0.254, respectively.
